{"source": "PubChem BioAssay (NCI)", "note": "This is part of a sample that, as a whole, favours compounds with a hit. Of some 79,000 tested, about 15% had one in any assay. The source made the active and inactive calls. No stated cut-off is given here; in the data, active means growth inhibition above about 70%; inactive means the rest."}
{"experiment": "NCI Yeast Anticancer Drug Screen. Data for the mlh1 rad18 strain (AID 175)", "settings": "S. cerevisiae mlh1 rad18 strain growth inhibition; at 50.0 µM; stronger effect = higher value", "procedure,_shortened": "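Vehicle-treated cultures served as the reference for growth inhibition in a yeast strain carrying DNA damage repair alterations exposed to each compound.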"}
{"smiles": "CC(=O)Nc1ccc(Cc2ccc(Cl)cc2)cc1", "growth inhibition": "-2.6% (inactive)"}
{"smiles": "CCC(=O)Nc1ccc(C)cc1C", "growth inhibition": "3.45% (inactive)"}
{"smiles": "CC(C)c1ccc(OC(=N)c2ccccc2)cc1", "growth inhibition": "3.6% (inactive)"}
{"smiles": "CC/C(=N/NC(=O)c1ccccc1)c1ccccc1", "growth inhibition": "-17.7% (inactive)"}
{"smiles": "CCOC(=O)c1cc(=O)[nH]c(N)n1", "growth inhibition": "-4.15% (inactive)"}
{"smiles": "O=C1OCC(O)=C1C(c1ccc(Cl)cc1)c1cc2c(cc1O)OCO2", "note": "(stereo not given)", "growth inhibition": "-37.5% (inactive)"}
{"smiles": "COC(=O)c1ccccc1/C=C1\\Cc2ccc3c(c2C1=O)CCCC3", "growth inhibition": "-25.2% (inactive)"}
{"smiles": "CC(C)CNC(=S)N/N=C/C=C/c1ccc([N+](=O)[O-])cc1", "growth inhibition": "23.3% (inactive)"}
{"smiles": "CC(=O)c1ccccc1NC(=O)C(=O)C(C(=O)c1ccc2ccccc2c1)C1OC(=O)c2ccccc21", "note": "(stereo not given)", "growth inhibition": "8.25% (inactive)"}
{"smiles": "C[Si](C)(C)N1CCCC1", "growth inhibition": "-6.85% (inactive)"}
{"smiles": "O=S(=O)(CC(Br)c1ccccc1)c1ccccc1", "note": "(stereo not given)", "growth inhibition": "45% (inactive)"}
{"smiles": "COc1cc(C)oc(=O)c1", "growth inhibition": "3.3% (inactive)"}
{"smiles": "CCOC(C)OCCCI", "note": "(stereo not given)", "growth inhibition": "13.2% (inactive)"}
{"smiles": "c1cc(CCc2ccncc2)ccn1", "growth inhibition": "22.4% (inactive)"}
{"smiles": "O=C1NC(c2ccccc2)(c2ccccc2)C(=O)N1CCCCCCN1C(=O)NC(c2ccccc2)(c2ccccc2)C1=O", "growth inhibition": "18.2% (inactive)"}
{"smiles": "CCNC(=O)C1CC2C=CC1C2", "note": "(stereo not given)", "growth inhibition": "1.5% (inactive)"}
{"smiles": "COc1ccc(/C=C2\\N=C(c3ccc(N)cc3)OC2=O)cc1OC", "growth inhibition": "19.9% (inactive)"}
{"smiles": "COc1ccc2[nH]c3c4c(cc(-c5ccccc5)c3c2c1)C(=O)N(c1ccccc1)C4=O", "growth inhibition": "-6.8% (inactive)"}
{"smiles": "COc1ccc2cc3n(cc-2c1=O)CCc1cc2c(cc1-3)OCO2", "growth inhibition": "1.45% (inactive)"}
{"smiles": "Nc1ccc(NC(=S)Nc2ccccc2)cc1", "growth inhibition": "-12.7% (inactive)"}
{"smiles": "CN(CCC(=O)O)S(=O)(=O)c1ccccc1", "growth inhibition": "-3.8% (inactive)"}
{"smiles": "C1COC(C2=NCCO2)=N1", "growth inhibition": "-0.4% (inactive)"}
{"smiles": "Cc1oc2ccccc2c(=O)c1Cn1cnc2ccc([N+](=O)[O-])cc21", "growth inhibition": "10.1% (inactive)"}
{"smiles": "O=C1/C(=C/c2ccc(F)cc2)CC/C1=C\\c1ccc(F)cc1", "growth inhibition": "-9.3% (inactive)"}
{"smiles": "CC(=O)c1ccc(O)c(CN(C2CCCCC2)C2CCCCC2)c1O", "growth inhibition": "4.5% (inactive)"}
{"smiles": "O=c1c2ccccc2c2nccn2c2ccccc12", "growth inhibition": "-5.25% (inactive)"}
{"smiles": "C=CCNC(=O)N(CCCC(NC(C)=O)C(=O)NCc1ccccc1)Cc1ccccc1", "note": "(stereo not given)", "growth inhibition": "-10.2% (inactive)"}
{"smiles": "CCOP(C)(=O)C(Cc1c[nH]c2ccccc12)C(=O)O", "note": "(stereo not given)", "growth inhibition": "-2.5% (inactive)"}
{"smiles": "COc1cc(O)c2c(c1)C(=O)c1cc3c(c(O)c1C2=O)C(O)C(OC)C(C)(O)C3O", "note": "(stereo not given)", "growth inhibition": "68.2% (inactive)"}
{"smiles": "C=CCNC(=S)NNC(=S)NCC=C", "growth inhibition": "22.2% (inactive)"}
{"smiles": "CN1C(=O)C(n2[nH]c(=O)n(-c3ccccc3)c2=O)C(=O)N(C)C1=O", "growth inhibition": "22.9% (inactive)"}
{"smiles": "CC(=O)OCC1C(=O)OCC1C(=O)N1Cc2cc3ccccc3nc2C1", "note": "(stereo not given)", "growth inhibition": "-9.85% (inactive)"}
{"smiles": "CC1=CC(=O)/C(=C/N2C(=O)CNC2=S)C(=O)O1", "growth inhibition": "-45.1% (inactive)"}
{"smiles": "CC/C(=N\\NS(=O)(=O)c1ccc(C)cc1)c1ccc(Br)cc1", "growth inhibition": "3.4% (inactive)"}
{"smiles": "O=C(Oc1ccc(OC(=O)c2ccccc2)c(C2CCCCCC2)c1)c1ccccc1", "growth inhibition": "9% (inactive)"}
{"smiles": "CCCCN(CCCC)CC(O)c1cc(-c2ccc(C(F)(F)F)cc2)nc(-c2ccc(C(F)(F)F)cc2)c1", "note": "(stereo not given)", "growth inhibition": "82.3% (active)"}
{"smiles": "CN(C)C(=O)c1cccc(C2CCCCC2)c1O", "growth inhibition": "-14.7% (inactive)"}
{"smiles": "C=C(CC(=O)OCC)C(=O)OCC", "growth inhibition": "13.8% (inactive)"}
{"smiles": "CCCCCC/C=C\\CCCCCCCCCc1cccc(OC)c1O", "growth inhibition": "11.7% (inactive)"}
{"smiles": "O=C(NNC(=O)c1ccccc1Br)c1ccccc1Br", "growth inhibition": "-18.1% (inactive)"}
